Screens from PubChem.
An excerpt weighted towards active compounds, which were near 4.1% of everything screened.
Mtb UGM inh – Mtb UDP-galactopyranose mutase inhibition; P9WIQ1; purified UGM, fluorescence polarization probe displacement; inhibition, % at 10 µM; actives 0.06% (n = 320,000); in the data active means inhibition above about 10%, passing the limit was not always enough
BH1578 lux ind – induces V. cholerae light production without autoinducers; actives 0.16% (n = 350,000); activation, % at 18.7 µM; V. cholerae BH1578 lux reporter, luminescence, 6 h; AID 588436; in the data active means activation mostly above about 9.7%, no sharp cut-off
Mtb FBA inh – inhibitors of M. tuberculosis fructose-bisphosphate aldolase. purified M. tuberculosis FBA, fluorescence read-out. actives 2.3% (n = 360,000). inhibition, % at 1 µM. P9WQA3. AID 588726; in the data active means inhibition above about 27%
RecA splice inh – inhibitors of M. tuberculosis RecA intein splicing; P9WHJ3; cell-free RecA intein splicing, fluorescence; inhibition, % (concentration not given with the values); actives 0.75% (n = 290,000); in the data active means inhibition above about 30%
Target sequence (P9WHJ3 whole entry, looked up, canonical isoform): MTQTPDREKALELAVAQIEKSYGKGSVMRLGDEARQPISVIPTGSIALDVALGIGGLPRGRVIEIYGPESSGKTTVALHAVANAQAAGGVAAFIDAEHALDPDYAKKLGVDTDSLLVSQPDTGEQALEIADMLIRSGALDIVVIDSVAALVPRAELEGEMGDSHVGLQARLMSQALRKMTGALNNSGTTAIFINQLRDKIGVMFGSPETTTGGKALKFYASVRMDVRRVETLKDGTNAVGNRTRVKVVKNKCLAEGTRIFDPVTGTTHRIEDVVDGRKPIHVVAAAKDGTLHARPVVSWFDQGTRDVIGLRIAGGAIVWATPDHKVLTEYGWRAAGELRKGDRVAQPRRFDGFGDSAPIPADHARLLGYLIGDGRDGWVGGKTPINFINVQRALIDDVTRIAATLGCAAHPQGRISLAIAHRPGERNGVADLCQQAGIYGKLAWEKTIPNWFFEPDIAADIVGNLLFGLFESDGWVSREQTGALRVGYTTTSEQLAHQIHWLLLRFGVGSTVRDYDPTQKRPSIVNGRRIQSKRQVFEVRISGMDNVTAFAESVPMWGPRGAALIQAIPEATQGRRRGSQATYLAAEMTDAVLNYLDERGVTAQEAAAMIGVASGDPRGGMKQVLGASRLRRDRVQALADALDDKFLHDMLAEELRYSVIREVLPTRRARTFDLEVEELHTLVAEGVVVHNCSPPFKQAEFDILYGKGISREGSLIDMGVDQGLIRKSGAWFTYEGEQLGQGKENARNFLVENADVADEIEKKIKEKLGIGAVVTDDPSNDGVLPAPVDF
Rv3671c inh – inhibits the M. tuberculosis serine protease Rv3671c; inhibition, % at 5.96 µM; actives 0.048% (n = 320,000); in the data active means inhibition above about 38%;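 further: extracellular domain of Rv3671c used as enzyme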
GDH-TPI inh – GDH-TPI coupled enzyme inhibition counter-screen. GDH-TPI coupled enzyme counterscreen, NADH absorbance. inhibition, % at 4.8 µM. actives 1.2% (n = 360,000). AID 588335; in the data active means inhibition above about 30%
Numbers stand for hits; . = inactive; / = no result shown; + = active, no number.

SMILES | Mtb UGM inh | BH1578 lux ind | Mtb FBA inh | RecA splice inh | Rv3671c inh | GDH-TPI inh
COc1ccccc1/C=N/NC(=O)c1nnn(-c2nonc2N)c1-c1ccccc1 | . | . | . | . | . | .
CSc1cccc(CNC(=O)C2CCC(=O)N(CCCN3CCCC3=O)C2)c1 (configuration not stated) | . | . | . | . | . | .
O=c1oc2cc(O)ccc2c2oc3cc(O)ccc3c12 | . | . | + | . | . | 35
NC(=O)CSc1nc2sc(-c3ccccc3)cc2c(=O)n1N | . | . | . | . | . | 35.2
CC(C)c1ccc2oc(-c3ccc(N)cc3)nc2c1 | . | . | 191 | . | . | .
O=C(N/N=C/c1ccc[nH]1)c1ccncc1 | . | . | . | . | . | .
O=C(O)COCC(=O)Nc1ccc(OCCc2ccccc2)cc1 | . | . | . | . | . | .
Cc1c(C)c2cc(Cl)c(O)c(CN3CCN(C)CC3)c2oc1=O | . | . | + | / | . | .
O=C(CN1CCN(c2cccc(Cl)c2)CC1)c1ccc(O)cc1O | . | . | . | . | . | 31
OCC[n+]1c2ccccc2nc2ccc(N3CCOCC3)cc21 | . | . | . | 31 | . | .
CN(C)C(=O)c1cccc(-c2cnc3cccnn23)c1 | / | . | 132 | / | / | .
CCCCN(CC(=O)NC1CC1)S(=O)(=O)c1ccc(OCC)cc1 | . | . | . | / | . | .
O=C(c1cc2cccc([N+](=O)[O-])c2oc1=O)N1CCOCC1 | . | . | . | . | . | .
C=CCNC(=O)C(=O)Nc1ccc2c(c1)N(S(=O)(=O)c1cccs1)CCC2 | . | . | . | . | . | .
COc1ccccc1NC1=C(C)C(=O)CC1 | . | . | . | . | . | .
CC[n+]1ccc(/C=C2\Sc3ccccc3N2CCCS(=O)(=O)[O-])c2ccccc21 | . | . | . | . | . | .
Cc1cccc(C2=NN(c3ccc(Br)cc3)[C@@H](C(=O)N3CCOC3=O)[C@@H]2c2ccc(F)cc2)c1 | . | . | 42 | . | . | .
COc1cc(NC(=O)c2cccc(C)c2)ccc1NC(=O)c1cc2ccccc2o1 | . | . | . | . | . | .
O=C1Nc2ccccc2/C1=C/c1cnc[nH]1 | . | . | . | . | . | 31.0
N#Cc1ccc(-c2nc3ccc(Br)cc3c(=O)n2O)cc1 | . | . | . | . | . | .
CCC(=O)OC1(C(C)=O)CCC2C3CCC4=CC(=O)CCC4(C)C3CCC21C (configuration not stated) | / | . | . | / | / | .
CCC(C)(C)NC(=O)C(c1ccc(OC)cc1)N(C(=O)CCC(=O)Nc1cc(C)on1)c1cccc(F)c1 (configuration not stated) | . | . | 117 | . | . | .
COc1cc2c(cc1OC)-c1cc3ccc(OC)c(OC)c3c[n+]1CC2 | . | . | . | / | . | 59
CCCn1c(=O)c(C(=O)NNS(=O)(=O)c2ccc(NC(=O)OC)cc2)c(O)c2ccccc21 | . | . | . | . | . | .
CC1CCN(C(=O)CSCC(=O)O)CC1 | . | . | 150 | . | . | .
SMILES | Mtb UGM inh | BH1578 lux ind | Mtb FBA inh | RecA splice inh | Rv3671c inh | GDH-TPI inh
CCCCSc1nc2sc3c(c2c(=O)n1-c1ccccc1)CCN(C)C3 | . | . | . | . | . | .
N=c1c(C(=O)NCCN2CCOCC2)cc2c(=O)n3ccccc3nc2n1CCc1ccccc1 | . | . | 173 | . | . | .
CCN(CC)c1ccc(/C=N/N2CCN(c3ccccc3OC)CC2)cc1 | . | . | . | . | . | 37
N#Cc1ccc(C(=O)NC2CCCCCCC2)cc1 | . | . | . | . | . | .
COc1cc(/C=N/NC(=S)N/N=C/c2cc(OC)c(OC)c(OC)c2)cc(OC)c1OC | . | . | . | . | . | 45.3
N#CC1=C(N)OC2=C(C(=O)CCC2)C1c1ccc(OC(=O)N2CCOCC2)cc1 (configuration not stated) | . | . | . | . | . | .
CN(C)C1=NCCN1CCc1ccccc1 | . | . | . | / | . | .
COc1cc(OC)c(OC)cc1/C=N/NC(=S)NCC1CCCO1 (configuration not stated) | . | . | . | . | . | 33.8
OC(c1ccc(Cl)c(Cl)c1)c1ncc(-c2ccc(C(F)(F)F)cc2)[nH]1 (configuration not stated) | / | . | . | / | / | .
CCN(Cc1cnn(C)c1)C(=O)c1ccc2nc(Cc3ccccc3F)oc2c1 | / | . | . | / | / | .
O=C1NN(c2cccc(Br)c2)C(=O)/C1=C\c1ccc(N2CCOCC2)cc1 | . | . | . | . | . | .
CSc1nc2ccc(NC(=O)c3cccs3)cc2s1 | . | . | . | / | . | .
CCN(CC)c1nc2c(s1)C(=O)CC(C)(C)C2 | . | . | . | . | . | 35
C/C=C(/C)C(=O)O[C@@H]1[C@H](OC(=O)C=C(C)C)c2c(ccc3ccc(=O)oc23)OC1(C)C | . | . | . | . | . | .
CCN(CC(=O)Nc1c(F)cccc1F)C(=O)c1cc(S(=O)(=O)NCc2ccccc2)ccc1C | . | . | . | . | . | .
Cc1ccc(NC(=O)C2CCN(C(=O)c3ccc(F)cc3)CC2)nc1 | . | . | . | . | . | .
Cc1cc(OCC(=O)NCC2CCC(C(=O)O)CC2)c2c(C)cc(=O)oc2c1 (configuration not stated) | . | . | . | . | . | .
CCC(=O)c1ccc(OC(=O)c2cccs2)cc1 | . | . | . | 31.9 | . | .
O=C(Nc1ccc(O)cc1)/C(=C/c1ccco1)NC(=O)c1ccccc1 | . | . | . | . | . | 40
Cc1ccc(/C=C(\C#N)C(=O)NC(C)c2ccccc2)o1 (configuration not stated) | . | . | . | . | . | 33.0
C/C(=N/NC(=O)c1ccncc1)c1ccccc1 | . | . | . | . | . | .
Cc1c(C(=O)/C=C/N(C)C)nnn1-c1ccc(Cl)cc1C#N | . | . | . | . | . | 46
COc1ccc(OC)c(NC(=O)COC(=O)CCS(=O)(=O)c2ccc(Cl)cc2)c1 | . | . | . | / | . | .
Cc1ccc(OCCNC(=O)c2cccc(S(=O)(=O)N3CCN(C)CC3)c2)cc1 | . | . | . | / | . | .
COc1ccc(C2c3ccc(O)cc3Oc3ncn4nc(-c5ccccn5)nc4c32)cc1 (configuration not stated) | . | . | . | . | . | 36.4
N/C(=N\N=C\c1cccs1)SC1CC(=O)N(c2ccc(Br)cc2)C1=O (configuration not stated) | . | . | . | . | . | 31.6
CCN1c2ccccc2-c2nc3ccccc3n2C1c1cccs1 (configuration not stated) | . | . | + | . | . | .
CCCCN1Cc2c(nc3cc(-c4ccco4)[nH]n3c2=O)C1=O | . | . | 143 | / | . | .
